“And” between values parts separate entries of the source, which are not always exact repeats. Equal entries are not always repeated. Some compounds were tested as several samples or in several runs, with calls that do not always agree. The source made the active and inactive calls. Rule for the calls: active = hit-call score of the fitted dose curve at least 0.9, where 1 is the maximum; inactive = score below 0.9.
Read-out: Matrix Metallopeptidase 9 (MMP9), MMP9 (gene 4318)
Test: BSK_BE3C_MMP9: BioMAP Diversity Plus: BE3C Assay for Matrix Metallopeptidase 9 (MMP9) Biomarker Activity (AID 2284283)
Details: primary human bronchial epithelial cells
Procedure: BSK_BE3C is a cell-based, multiplexed-readout assay that uses bronchial epithelial cell, a human lung primary cell, with measurements taken at 24 hours after chemical dosing in a 96-well plate.BSK_BE3C_MMP9 is an assay component measured in the BSK_BE3C assay. It measures MMP-9 antibody related to regulation of gene expression using ELISA technology.Data from the assay component BSK_BE3C_MMP9 was analyzed at the endpoint, BSK_BE3C_MMP9, in the positive analysis fitting direction relative to DMSO as the negative control and baseline of activity. Using a type of binding reporter, gain or loss-of-signal activity can be used to understand protein changes. To generalize the intended target to other relatable targets, this assay endpoint is annotated to the 'protease' intended target family, where the subfamily is 'matrix metalloproteinase'.
The levels of cell surface (or secreted, indicated by the prefix "s") biomarker endpoints were measured by ELISA. Overt cytotoxicity to cells in confluent adherent cultures (all systems other than the BT system) was assessed by measuring total protein levels using sulforhodamine B (SRB) staining in parallel cultures at the time of biomarker measurements, indicated as SRB endpoints. For proliferation assays for adherent cell types, individual cell types are cultured at sub-confluence and relative cell numbers quantified by SRB staining at time points optimized for each system (48 h: 3C and CASM3C systems; 72 h: BT and HDF3CGF systems; 96 h: SAg system). SRB was performed by staining cells with 0.1% SRB after fixation with 10% TCA and reading wells at 560 nm.Viability and proliferation of PBMC (T cells) was quantified by Alamar Blue reduction for the SAg and BT systems. For PBMC viability (referred to as PBMC Cytotoxicity within the assay endpoint names), cells were plated (75,000/well in a 96-well plate) and then chemical samples added for 1 h before addition of activators, SEB and TSST-1 (20 ng/mL final concentration each). Cells were incubated for 90 h. Then, Alamar Blue (20 uL/well) (Invitrogen, Cat DAL1100) was added for 6 h, and the plates were read with a fluorescence microplate reader at 546/580 nm (excitation/emission). For PBMC proliferation, cells were plated and activated as above but incubated for only 16 h prior to addition of Alamar Blue. Plates were read after 6 h.

SMILES	outcome	AC50
C=CC(=O)OCC(F)(F)C(F)(F)C(F)(F)C(F)(F)C(F)(F)C(F)(F)C(F)(F)C(F)F	inactive	–
NC(=O)C(F)(F)C(F)(F)C(F)(F)C(F)F	inactive	–
OCC(O)CC(F)(F)C(F)(F)C(F)(F)C(F)(F)C(F)(F)C(F)(F)C(F)(F)C(F)(F)F (stereo not given)	inactive	–
O=S(=O)(Cl)C(F)(F)C(F)(F)C(F)(F)C(F)(F)C(F)(F)C(F)(F)C(F)(F)C(F)(F)F	–	55.1 µM (active) and 55.2 µM (active)
OC(O)C(F)(F)C(F)(F)F	inactive	–
FC(F)(F)C(F)(F)C(F)(F)C(F)(F)C(F)(F)C(F)(F)CC[Si](Cl)(Cl)Cl	inactive	–
OCC(O)CC(F)(F)C(F)(F)C(F)(F)C(F)(F)F (stereo not given)	inactive	–
CCOC(=O)CC(=O)C(F)(F)C(F)(F)F	inactive	–
NCC(F)(F)C(F)(F)C(F)(F)C(F)(F)C(F)(F)C(F)(F)C(F)(F)C(F)(F)F	inactive	–
C=C(C)C(=O)OCC(F)(F)C(F)(F)C(F)(F)C(F)F	inactive	–
O=S(=O)(OCC(F)(F)F)C(F)(F)C(F)(F)C(F)(F)C(F)(F)F	inactive	6.24 µM (active)
O=C(O)C(F)(F)C(F)(F)C(F)(F)C(=O)O	inactive	–
NC(O)(C(F)(F)F)C(F)(F)F	inactive	–
O=C(O)C(F)(F)C(F)(F)C(F)(F)OC(F)(C(F)(F)F)C(F)(F)F	inactive	6.87 µM (active)
FC(F)(F)C(F)(F)C(F)(F)C(F)(F)C(F)(F)C(F)(F)C(F)(F)CCI	inactive	–
O=C(O)CCC(F)(F)C(F)(F)C(F)(F)C(F)(F)C(F)(F)C(F)(F)C(F)(F)F	inactive	–
COC(F)(C(F)F)C(F)(F)F (stereo not given)	inactive	–
CN(C(=O)C(F)(F)C(F)(F)C(F)(F)F)[Si](C)(C)C	inactive	–
OCCCC(F)(F)C(F)(F)C(F)(F)C(F)(F)C(F)(F)C(F)(F)C(F)(F)C(F)(F)F	–	50 µM (active) and 48.2 µM (active)

SMILES	outcome	AC50
O=C(Cl)C(F)(F)C(F)(F)C(F)(F)C(F)(F)C(F)(F)C(F)(F)F	inactive	–
O=C(Cl)C(F)(F)C(F)(F)C(F)(F)C(F)(F)C(F)(F)C(F)(F)C(F)(F)F	inactive	–
O=S(=O)(O)CCC(F)(F)C(F)(F)C(F)(F)C(F)(F)F	inactive	–
OCCCCC(F)(F)C(F)(F)C(F)(F)C(F)(F)F	inactive	–
CO[Si](C)(CCC(F)(F)C(F)(F)C(F)(F)C(F)(F)C(F)(F)C(F)(F)F)OC	inactive	–
O=C(F)C1(F)C(F)(F)C(F)(F)C(F)(F)C(F)(F)C1(F)F	inactive	–
O=C(O)C(F)(F)C(F)(F)C(F)(F)C(F)(F)C(F)(F)C(F)(F)C(F)F	inactive	–
OCC(F)(F)C(F)(F)C(F)(F)C(F)(F)C(F)(F)C(F)(F)CO	inactive	–
C=CC(=O)OCC(F)(F)C(F)(F)C(F)(F)COC(=O)C=C	–	8.23 µM (active) and 8.72 µM (active)
O=C(O)C(F)(F)C(F)(F)C(F)(F)OC(F)(F)F	inactive	–
O=S(=O)(O)CCC(F)(F)C(F)(F)C(F)(F)C(F)(F)C(F)(F)C(F)(F)C(F)(F)C(F)(F)F	inactive	–
O=C(O)CCC(F)(F)C(F)(F)C(F)(F)F	inactive	–
CCN(CCO)S(=O)(=O)C(F)(F)C(F)(F)C(F)(F)C(F)(F)C(F)(F)C(F)(F)C(F)(F)C(F)(F)F	–	21.5 µM (active) and 43.3 µM (active)
NS(=O)(=O)C(F)(F)C(F)(F)C(F)(F)C(F)(F)C(F)(F)C(F)(F)F	–	13.9 µM (active) and 15 µM (active)
CCN=C1C=CC(=C(c2ccc(N(CC)CC)cc2)c2ccc(N(CC)CC)cc2)c2ccccc21	–	1.07 µM (active) and 490 nM (active)
OCC(F)(F)C(F)(F)C(F)(F)CO	inactive	–
O=C(O)C(F)(F)OC(F)(F)C(F)(F)OC(F)(F)C(F)(F)OC(F)(F)F	inactive	1.47 µM (active)
OCC(F)(F)C(F)(F)C(F)(F)C(F)(F)C(F)(F)C(F)(F)C(F)(F)C(F)(F)CO	–	34.8 µM (active) and 22.1 µM (active)

Source: PubChem BioAssay (EPA / NIEHS)
